Measurements published in the supplement of paper PMC10849652.
Targets with a hit are over-represented here; the source holds about 7,900 in all. About 0.6% of all pairs of compound and target were hits. A number with no mark means an inactive call.

Columns and labels:
Experiment in all cases: log2 fold change, soluble protein after heating vs DMSO (PISA); higher = thermal stabilisation; K562 cells, 10 uM, 30 min; active = over 0.2 and 3.5 SD of the protein, either way, in both replicates (recomputed)
[1] = compound: CC1=C(C=C(C=C1)NC(=O)C2=CC(=CC=C2)C(C)(C)C#N)NC3=CC4=C(C=C3)N=CN(C4=O)C
In short: (§1)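 Aliquots of K562 cells (2×10^6 cells/mL) treated with 10 μM compound for 30 min were heated for 3 min over 48°C-58°C. After pooling and extraction in PBS with 0.5% NP-40 at 4°C, soluble protein from a 21,000xg, 90 min spin was quantified by TMTpro 16plex LC-MS/MS with channel sums equalised. Thermal stability is expressed against control samples, from duplicates, as a log2 fold change.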

[2] = compound: CC1=C(C=C(C=C1)NC(=O)C2=CC(=CC=C2)N(C)C)NC(=O)C3=CC=C(C=C3)O
In short: as §1

[3] = compound: CC1=CC=C(C=C1)SC2=C3C=C(SC3=CN=C2)C(=O)N
In short: as §1

[4] = compound: CC1=NC(=CC=C1)C2=C(N=C(N2)C(C)(C)C)C3=CC4=NC=CN=C4C=C3
In short: as §1

[5] = compound: CCCCN(Cc1ccc(C(=O)NO)cc1)C(=O)Nc1ccccc1 [Nexturastat A]
In short: as §1

[6] = compound: CCCS(=O)(=O)Nc1ccc(F)c(C(=O)c2c[nH]c3ncc(-c4ccc(Cl)cc4)cc23)c1F [vemurafenib]
In short: as §1

[7] = compound: CCCS(=O)(=O)Nc1ccc(F)c(C(=O)c2c[nH]c3ncc(Cl)cc23)c1F
In short: as §1

[8] = compound: CCCc1cc(C)[nH]c(=O)c1CNC(=O)c1cc(-c2ccnc(N3CCN(C)CC3)c2)cc2c1cnn2C(C)C
In short: as §1

[9] = compound: CCN(CC)Cc1ccc2cc(COC(=O)Nc3ccc(C(=O)NO)cc3)ccc2c1 [givinostat]
In short: as §1

[10] = compound: CCN(CCCOc1ccc2c(Nc3cc(CC(=O)Nc4cccc(F)c4)[nH]n3)ncnc2c1)CCOP(=O)(O)O [barasertib]
In short: as §1

[11] = compound: CC[C@@H]1C(=O)N(C)c2cnc(Nc3ccc(C(=O)NC4CCN(C)CC4)cc3OC)nc2N1C1CCCC1
In short: as §1

[12] = compound: CC[C@@H]1C(=O)N(C)c2cnc(Nc3ccc(C(=O)N[C@H]4CC[C@H](N5CCN(CC6CC6)CC5)CC4)cc3OC)nc2N1C(C)C [volasertib]
In short: as §1

[13] = compound: CC[C@H](C)N1C=C(C2=C(C=C(C=C21)C3=CN=C(C=C3)N4CCNCC4)C(=O)NCC5=C(C=C(NC5=O)C)C)C
In short: as §1

[14] = compound: CC[C@H](C)[C@@H](C(=O)N[C@@H]([C@@H](C)O)C(=O)N[C@@H](CC(C)C)C(=O)[C@]1(CO1)C)NC(=O)[C@H]([C@@H](C)CC)N(C)C(=O)C [epoxomicin]
In short: as §1

[15] = compound: CCn1c(C(=O)N(C2CC2)C2CC2)cc2c3c(ncn3C)c(Nc3cc(C)n(C)n3)nc21
In short: as §1

[16] = compound: CCn1cc(-c2ccnc3[nH]c(-c4cccc(CN(C)C)c4)cc23)c(-c2ccc(NC(=O)N(C)C)cc2)n1
In short: as §1

[17] = compound: CN(C)CC(=O)Nc1ccc2[nH]c(=O)c3ccccc3c2c1
In short: as §1

[18] = compound: CN(CCOC1=CC=C(C=C1)C[C@H]2C(=O)NC(=O)S2)C3=CC=CC=N3 (racemic) [rosiglitazone]
In short: as §1

[19] = compound: CN1C2=C(C3=C1C(=O)N(N=C3)CC4=CC(=CC=C4)N)SC(=C2)S(=O)C
In short: as §1

[20] = compound: CN1CCC(CNc2ccc3ncc(-c4cccc(OC(F)(F)F)c4)n3n2)CC1
In short: as §1

Chain of UniProt Q9UHP3 (Q9UHP3 whole entry, looked up): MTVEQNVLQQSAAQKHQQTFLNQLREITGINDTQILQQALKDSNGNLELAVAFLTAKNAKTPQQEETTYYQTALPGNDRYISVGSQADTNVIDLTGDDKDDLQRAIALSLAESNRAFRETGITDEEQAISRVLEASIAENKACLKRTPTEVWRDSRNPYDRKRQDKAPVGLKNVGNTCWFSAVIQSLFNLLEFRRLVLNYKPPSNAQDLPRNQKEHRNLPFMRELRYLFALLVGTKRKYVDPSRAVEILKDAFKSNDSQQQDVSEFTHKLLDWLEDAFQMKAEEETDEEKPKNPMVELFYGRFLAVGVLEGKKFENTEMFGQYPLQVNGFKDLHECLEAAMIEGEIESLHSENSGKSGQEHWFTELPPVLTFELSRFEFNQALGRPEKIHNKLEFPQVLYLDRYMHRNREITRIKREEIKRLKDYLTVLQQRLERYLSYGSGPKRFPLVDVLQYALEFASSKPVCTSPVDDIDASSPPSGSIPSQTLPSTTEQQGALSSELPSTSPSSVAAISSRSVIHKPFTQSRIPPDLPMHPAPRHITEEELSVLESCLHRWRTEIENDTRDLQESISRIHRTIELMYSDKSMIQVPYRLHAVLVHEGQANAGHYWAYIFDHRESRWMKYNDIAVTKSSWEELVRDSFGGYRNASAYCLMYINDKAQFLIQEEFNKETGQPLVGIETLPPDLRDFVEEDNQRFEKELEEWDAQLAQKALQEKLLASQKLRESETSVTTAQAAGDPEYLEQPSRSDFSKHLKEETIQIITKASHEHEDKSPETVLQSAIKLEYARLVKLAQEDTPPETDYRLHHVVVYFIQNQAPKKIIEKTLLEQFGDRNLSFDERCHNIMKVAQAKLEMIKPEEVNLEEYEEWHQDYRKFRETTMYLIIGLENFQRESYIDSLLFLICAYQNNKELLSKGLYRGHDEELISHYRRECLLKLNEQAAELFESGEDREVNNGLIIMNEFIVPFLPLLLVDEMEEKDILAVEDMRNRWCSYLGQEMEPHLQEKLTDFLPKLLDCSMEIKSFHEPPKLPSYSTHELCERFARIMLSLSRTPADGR
Chain of UniProt Q14157 (Q14157 whole entry, looked up): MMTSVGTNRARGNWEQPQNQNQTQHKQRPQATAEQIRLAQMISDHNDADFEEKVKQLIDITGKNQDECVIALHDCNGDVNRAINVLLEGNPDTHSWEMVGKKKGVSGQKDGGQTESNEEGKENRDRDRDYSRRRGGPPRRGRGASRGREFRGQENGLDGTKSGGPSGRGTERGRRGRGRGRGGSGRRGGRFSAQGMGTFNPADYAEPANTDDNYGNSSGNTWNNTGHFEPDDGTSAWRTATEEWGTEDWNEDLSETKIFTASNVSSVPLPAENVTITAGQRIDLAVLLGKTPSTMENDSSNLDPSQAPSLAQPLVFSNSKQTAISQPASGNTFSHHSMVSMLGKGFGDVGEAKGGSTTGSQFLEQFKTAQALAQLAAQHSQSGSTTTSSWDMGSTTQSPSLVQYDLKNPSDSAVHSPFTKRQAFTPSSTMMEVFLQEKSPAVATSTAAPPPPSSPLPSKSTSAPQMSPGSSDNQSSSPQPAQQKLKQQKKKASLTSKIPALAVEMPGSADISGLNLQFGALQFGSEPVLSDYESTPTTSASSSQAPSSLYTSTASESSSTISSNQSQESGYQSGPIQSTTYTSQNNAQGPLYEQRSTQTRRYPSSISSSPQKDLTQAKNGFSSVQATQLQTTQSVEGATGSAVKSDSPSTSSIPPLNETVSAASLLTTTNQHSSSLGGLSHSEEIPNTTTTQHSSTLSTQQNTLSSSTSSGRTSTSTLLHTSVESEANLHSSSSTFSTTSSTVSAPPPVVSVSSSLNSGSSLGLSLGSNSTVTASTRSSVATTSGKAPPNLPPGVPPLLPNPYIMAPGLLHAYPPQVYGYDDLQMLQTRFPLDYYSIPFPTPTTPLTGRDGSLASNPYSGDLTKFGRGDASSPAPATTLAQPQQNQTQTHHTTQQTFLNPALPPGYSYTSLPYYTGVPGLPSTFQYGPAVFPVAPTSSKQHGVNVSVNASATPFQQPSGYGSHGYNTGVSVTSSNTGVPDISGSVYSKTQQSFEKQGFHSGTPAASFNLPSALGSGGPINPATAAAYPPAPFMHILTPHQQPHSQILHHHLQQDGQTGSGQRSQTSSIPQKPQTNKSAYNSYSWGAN
Chain of UniProt Q96HV5 (Q96HV5 whole entry, looked up): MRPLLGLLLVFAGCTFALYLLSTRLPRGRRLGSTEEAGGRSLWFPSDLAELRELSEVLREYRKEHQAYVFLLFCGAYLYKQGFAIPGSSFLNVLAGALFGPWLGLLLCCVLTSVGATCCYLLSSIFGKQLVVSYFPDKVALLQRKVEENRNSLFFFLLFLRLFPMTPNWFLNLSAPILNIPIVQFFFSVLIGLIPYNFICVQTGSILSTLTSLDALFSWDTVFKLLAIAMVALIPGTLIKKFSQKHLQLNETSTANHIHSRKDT
Chain of UniProt Q96AX1 (Q96AX1 whole entry, looked up): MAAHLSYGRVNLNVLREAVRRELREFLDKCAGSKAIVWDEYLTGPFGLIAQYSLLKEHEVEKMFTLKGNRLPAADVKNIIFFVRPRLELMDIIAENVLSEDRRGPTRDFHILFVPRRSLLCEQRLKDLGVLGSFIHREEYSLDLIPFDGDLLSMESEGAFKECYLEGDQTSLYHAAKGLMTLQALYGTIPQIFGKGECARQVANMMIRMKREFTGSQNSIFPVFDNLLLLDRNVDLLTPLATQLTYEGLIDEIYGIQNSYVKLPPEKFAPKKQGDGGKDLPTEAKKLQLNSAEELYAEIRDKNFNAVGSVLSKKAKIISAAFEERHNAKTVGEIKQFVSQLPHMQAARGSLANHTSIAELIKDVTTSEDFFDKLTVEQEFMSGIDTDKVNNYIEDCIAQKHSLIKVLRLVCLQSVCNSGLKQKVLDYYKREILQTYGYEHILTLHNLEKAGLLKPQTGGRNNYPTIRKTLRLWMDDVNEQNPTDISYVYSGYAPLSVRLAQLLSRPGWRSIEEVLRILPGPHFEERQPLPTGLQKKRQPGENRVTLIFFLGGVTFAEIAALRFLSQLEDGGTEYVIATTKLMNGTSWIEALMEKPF
Chain of UniProt O60701 (O60701 whole entry, looked up): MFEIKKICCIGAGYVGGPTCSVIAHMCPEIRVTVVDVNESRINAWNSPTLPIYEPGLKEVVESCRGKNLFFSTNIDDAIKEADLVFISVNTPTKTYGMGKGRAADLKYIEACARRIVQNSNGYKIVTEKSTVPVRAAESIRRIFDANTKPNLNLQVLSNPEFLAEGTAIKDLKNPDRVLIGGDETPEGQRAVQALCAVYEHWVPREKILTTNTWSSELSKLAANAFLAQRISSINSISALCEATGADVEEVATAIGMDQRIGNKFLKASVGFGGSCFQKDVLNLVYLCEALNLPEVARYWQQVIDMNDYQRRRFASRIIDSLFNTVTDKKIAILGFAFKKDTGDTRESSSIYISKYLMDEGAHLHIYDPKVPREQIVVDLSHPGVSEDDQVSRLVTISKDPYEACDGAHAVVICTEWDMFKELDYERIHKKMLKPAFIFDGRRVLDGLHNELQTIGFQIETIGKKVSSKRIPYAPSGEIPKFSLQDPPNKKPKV
Chain of UniProt Q9BV38 (Q9BV38 whole entry, looked up): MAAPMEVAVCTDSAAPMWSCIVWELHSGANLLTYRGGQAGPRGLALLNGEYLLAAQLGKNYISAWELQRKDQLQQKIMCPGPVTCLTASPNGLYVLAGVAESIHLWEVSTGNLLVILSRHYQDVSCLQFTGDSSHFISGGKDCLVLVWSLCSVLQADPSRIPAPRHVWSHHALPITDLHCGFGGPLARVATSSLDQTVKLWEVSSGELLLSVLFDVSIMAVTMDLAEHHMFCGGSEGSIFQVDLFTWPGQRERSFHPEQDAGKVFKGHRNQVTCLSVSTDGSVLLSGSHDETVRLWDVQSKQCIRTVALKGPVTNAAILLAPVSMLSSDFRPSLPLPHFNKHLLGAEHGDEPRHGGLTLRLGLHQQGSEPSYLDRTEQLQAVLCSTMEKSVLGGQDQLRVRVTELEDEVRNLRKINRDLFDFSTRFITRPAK
Chain of UniProt Q9NX61 (Q9NX61 whole entry, looked up): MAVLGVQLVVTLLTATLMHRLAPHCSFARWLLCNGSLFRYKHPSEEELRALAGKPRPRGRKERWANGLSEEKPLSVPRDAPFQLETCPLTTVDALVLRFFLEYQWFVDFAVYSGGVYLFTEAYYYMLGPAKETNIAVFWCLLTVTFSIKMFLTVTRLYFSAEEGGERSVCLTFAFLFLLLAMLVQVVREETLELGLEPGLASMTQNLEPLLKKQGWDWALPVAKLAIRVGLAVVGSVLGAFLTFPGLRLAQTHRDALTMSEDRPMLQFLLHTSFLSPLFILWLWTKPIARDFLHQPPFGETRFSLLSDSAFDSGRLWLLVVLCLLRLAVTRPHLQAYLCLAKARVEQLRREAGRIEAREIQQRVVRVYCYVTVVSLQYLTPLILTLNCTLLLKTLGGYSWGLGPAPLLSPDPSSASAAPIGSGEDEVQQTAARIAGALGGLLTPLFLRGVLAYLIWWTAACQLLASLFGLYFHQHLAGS
Chain of UniProt Q99986 (Q99986 whole entry, looked up): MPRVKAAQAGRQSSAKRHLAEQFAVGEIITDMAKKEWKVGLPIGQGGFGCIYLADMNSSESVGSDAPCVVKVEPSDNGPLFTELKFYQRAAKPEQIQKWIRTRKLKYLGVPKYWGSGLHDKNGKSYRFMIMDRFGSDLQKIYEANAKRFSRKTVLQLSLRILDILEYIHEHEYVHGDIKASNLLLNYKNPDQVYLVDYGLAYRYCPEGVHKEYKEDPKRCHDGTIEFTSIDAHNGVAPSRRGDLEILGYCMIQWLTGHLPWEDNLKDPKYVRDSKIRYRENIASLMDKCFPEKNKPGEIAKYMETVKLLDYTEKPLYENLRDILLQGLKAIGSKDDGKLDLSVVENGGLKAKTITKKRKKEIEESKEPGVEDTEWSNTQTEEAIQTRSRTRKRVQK
Chain of UniProt A0PJW6 (A0PJW6 whole entry, looked up): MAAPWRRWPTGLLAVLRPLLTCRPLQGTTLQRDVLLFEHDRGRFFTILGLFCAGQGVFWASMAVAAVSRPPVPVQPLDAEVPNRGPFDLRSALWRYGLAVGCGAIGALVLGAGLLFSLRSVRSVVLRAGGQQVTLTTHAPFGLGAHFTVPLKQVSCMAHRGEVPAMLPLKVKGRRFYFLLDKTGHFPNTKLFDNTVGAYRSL

Target	log2 fold change [1]	log2 fold change [2]	log2 fold change [3]	log2 fold change [4]	log2 fold change [5]	log2 fold change [6]	log2 fold change [7]	log2 fold change [8]	log2 fold change [9]	log2 fold change [10]	log2 fold change [11]	log2 fold change [12]	log2 fold change [13]	log2 fold change [14]	log2 fold change [15]	log2 fold change [16]	log2 fold change [17]	log2 fold change [18]	log2 fold change [19]	log2 fold change [20]
VPS41 (UniProt P49754)	0.015	0.003	0.004	-0.028	0.108	-0.051	0.025	-0.03	-0.013	-0.02	-0.214	-0.309	0.02	-0.038	-0.005	-0.106	-0.004	0.066	0.054	-0.25 (active)
TMEM161A (UniProt Q9NX61)	-0.045	0.12	0.014	-0.012	-0.059	0.045	0.225	-0.048	0.024	-0.017	0.033	-0.477 (active)	-0.08	0.049	0.034	0.014	-0.009	0.088	-0.026	-0.265
UBAP1 isoform 4 (UniProt Q9NZ09)	0.082	-0.002	0.135	-0.015	-0.049	0.005	0.159	0.018	0.13	0.033	-0.012	-0.545 (active)	0	0.092	-0.037	0.006	-0.034	0.022	0.023	-0.089
UBA6	0.086	-0.044	0.032	0.02	-0.027	0.057	0.086	0.036	0.015	0.07	-0.139	-0.189	0.057	0.029	-0.008	-0.031	0.033	0.016	0	0.001
TMEM223 (UniProt A0PJW6)	0.034	-0.001	-0.026	0.058	-0.13	0.084	0.055	-0.128	0.002	0.041	-0.004	0.043	0.035	-0.01	-0.009	0.022	-0.015	0.032	-0.022	-0.271 (active)
TRAPPC3 (UniProt O43617)	0	0.023	0.061	0.042	-0.218 (active)	0.023	0.01	-0.006	-0.051	0.025	-0.019	-0.118	-0.02	-0.029	0.047	0.04	-0.016	-0.022	-0.051	-0.059
TMEM263 (UniProt Q8WUH6)	-0.009	-0.015	0.117	0.059	-0.02	-0.051	0.128	-0.138	-0.015	0.054	-0.462 (active)	-0.5	-0.03	0.005	-0.004	-0.105	0.024	0.015	-0.057	-1.32 (active)
UBAP2L isoform 5 (UniProt Q14157)	-0.014	0.036	0.017	0.013	0.017	-0.008	0.006	-0.03	0.011	0.011	0.005	-0.023	-0.02	-0.018	0.019	0.004	-0.035	-0.007	-0.039	0.009
VPS13B (UniProt Q7Z7G8)	0.02	-0.028	0.06	0.057	-0.011	0.008	-0.011	-0.008	0.002	0.002	-0.01	-0.088	0.004	0.019	-0.016	-0.008	-0.028	0.011	-0.053	-0.109
USP25 isoform 3 (UniProt Q9UHP3)	0.004	0.008	-0.009	0.045	-0.029	0.04	0.027	0.024	0.015	0.02	-0.085	-0.297 (active)	0.046	0.008	-0.016	-0.004	0.041	0.022	-0.03	-0.006
TRAPPC8 (UniProt Q9Y2L5)	0.079	-0.036	-0.009	-0.022	0.024	0.026	0.066	0.012	0.066	0.033	-0.092	-0.287 (active)	0.077	0.033	-0.023	-0.073	0.015	0.059	0.04	-0.099
TMEM41A (UniProt Q96HV5)	0.039	0.093	0.002	0.014	-0.138	-0.163	-0.101	-0.021	-0.043	0.001	0.036	0.035	-0.05	-0.055	0.021	0.165	-0.049	-0.002	0	0.01
UGDH (UniProt O60701)	0.039	-0.005	0.028	0.083	-0.064	0.043	0.102	-0.097	0.031	0.079	-0.041	-0.128	0.11	0.064	-0.076	0.031	0.05	-0.034	-0.113	-0.106
WDR18 (UniProt Q9BV38)	-0.042	0.08	0.016	0.014	-0.035	0.04	-0.003	0.004	-0.025	0.013	0.034	-0.1	0.022	0.016	0.039	-0.026	-0.017	0.007	0.018	-0.002
VPS33A (UniProt Q96AX1)	-0.013	-0.074	-0.016	-0.021	-0.024	0.003	0.036	0.04	0.058	0.068	-0.224	-0.359 (active)	0.043	0.039	-0.031	-0.004	0.059	0.062	0.035	-0.208
VRK1 (UniProt Q99986)	-0.089	-0.121	0.096	0.063	-0.085	0.122	0.072	0.108	0.046	0.075	-0.184	-0.159	0.102	0.169	-0.107	-0.06	0.135	0.105	-0.028	-0.03
